Reference: PubChem BioAssay (NCATS)
Results filed as inconclusive are left out. Activity calls are given as the source filed them. Calls follow the shape of the dose curve; as a rule, active = well fitted cell-killing curve with a large enough effect; inconclusive = small, poorly fitted or top-dose-only effect, or effect the other way; inactive = flat fitted curve, though single readings scatter.

Experiments:
Assay in all cases: Primary qHTS to identify gynecologic anti-cancer compounds using libraries of approved drugs and bioactive compounds (AID 1345084); also: nearly all actives have a fitted effect of over 55% in size
C33A = conditions: Gynecologic cancer cell panel viability, ATPlite luminescence, 48 h; series mostly up to 57.5 µM
Method in brief: (§1)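 48 h compound exposure at 37 C, 5% CO2; five-point qHTS. ATPlite luminescence readout of cell ATP.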

CAOV3 = conditions: Gynecologic cancer cell panel viability, ATPlite luminescence, 48 h; series mostly up to 57.5 µM
Method in brief: as §1

CASKI = conditions: Gynecologic cancer cell panel viability, ATPlite luminescence, 48 h; series mostly up to 57.5 µM
Method in brief: as §1

Es-2 = conditions: Gynecologic cancer cell panel viability, ATPlite luminescence, 48 h; series mostly up to 57.5 µM
Method in brief: as §1

HeLa = conditions: Gynecologic cancer cell panel viability, ATPlite luminescence, 48 h; series mostly up to 57.5 µM
Method in brief: as §1

Hek293T = conditions: Gynecologic cancer cell panel viability, ATPlite luminescence, 48 h, control line for the selectivity index; series mostly up to 57.5 µM
Method in brief: as §1

JEG-3 = conditions: Gynecologic cancer cell panel viability, ATPlite luminescence, 48 h; series mostly up to 57.5 µM
Method in brief: as §1

OV90 = conditions: Gynecologic cancer cell panel viability, ATPlite luminescence, 48 h; series mostly up to 57.5 µM
Method in brief: as §1

PA-1 = conditions: Gynecologic cancer cell panel viability, ATPlite luminescence, 48 h; series mostly up to 57.5 µM
Method in brief: as §1

SKOV3 = conditions: Gynecologic cancer cell panel viability, ATPlite luminescence, 48 h; series mostly up to 57.5 µM
Method in brief: as §1

Tov-21-G = conditions: Gynecologic cancer cell panel viability, ATPlite luminescence, 48 h; series mostly up to 57.5 µM
Method in brief: as §1

Tov112D = conditions: Gynecologic cancer cell panel viability, ATPlite luminescence, 48 h; series mostly up to 57.5 µM
Method in brief: as §1
% is scaled to controls: 0 for no effect and ±100 for the full control effect.

CC1=CC(=O)CC(C)(C)C1CCC(C)O[C@@H]1O[C@H](CO[C@@H]2OC[C@@H](O)[C@H](O)[C@H]2O)[C@@H](O)[C@H](O)[C@H]1O (stereo partly specified)
inactive: Potency (C33A) | Potency (CAOV3) | Potency (CASKI) | Potency (Es-2) | Potency (HeLa) | Potency (Hek293T) | Potency (JEG-3) | Potency (OV90) | Potency (PA-1) | Potency (SKOV3) | Potency (Tov-21-G) | Potency (Tov112D)

CCCCCCOc1cc2c(cc1N(C)c1ncc(C(=O)O)cn1)C(C)(C)CCC2(C)C
inactive: Potency (C33A) | Potency (CAOV3) | Potency (CASKI) | Potency (Es-2) | Potency (HeLa) | Potency (Hek293T) | Potency (JEG-3) | Potency (OV90) | Potency (PA-1) | Potency (SKOV3) | Potency (Tov-21-G) | Potency (Tov112D)

C[C@@H]1C[C@@H]([C@@H](O)C(C)(C)O)O[C@H]2C[C@@]3(C)C(=C12)C[C@H](O)[C@H]1[C@@]2(C)CCC(=O)C(C)(C)C2CC[C@@]13C (stereo partly specified)
inactive: Potency (C33A) | Potency (CAOV3) | Potency (CASKI) | Potency (Es-2) | Potency (HeLa) | Potency (Hek293T) | Potency (JEG-3) | Potency (OV90) | Potency (PA-1) | Potency (SKOV3) | Potency (Tov-21-G) | Potency (Tov112D)

CC1CCC2(C(=O)O)CCC3(C)C(=CCC4C5(C)CCC(OC(=O)/C=C/c6ccccc6)C(C)(C)C5CCC43C)C2C1C (stereo unspecified)
inactive: Potency (C33A) | Potency (CAOV3) | Potency (CASKI) | Potency (Es-2) | Potency (HeLa) | Potency (Hek293T) | Potency (JEG-3) | Potency (OV90) | Potency (PA-1) | Potency (SKOV3) | Potency (Tov-21-G) | Potency (Tov112D)

C/C=C1\[C@H](OC2OC(COC3OC(CO)C(O)C(O)C3O)C(O)C(O)C2O)OC=C(C(=O)OC)[C@H]1CC(=O)OCCc1ccc(O)cc1 (stereo partly specified)
inactive: Potency (C33A) | Potency (CAOV3) | Potency (CASKI) | Potency (Es-2) | Potency (HeLa) | Potency (Hek293T) | Potency (JEG-3) | Potency (OV90) | Potency (PA-1) | Potency (SKOV3) | Potency (Tov-21-G) | Potency (Tov112D)

Cc1ccc(NC(=O)C(=O)NC2CC(C)(C)NC(C)(C)C2)cc1
inactive: Potency (C33A) | Potency (CAOV3) | Potency (CASKI) | Potency (Es-2) | Potency (HeLa) | Potency (Hek293T) | Potency (JEG-3) | Potency (OV90) | Potency (PA-1) | Potency (SKOV3) | Potency (Tov-21-G) | Potency (Tov112D)

C[C@@H]1O[C@@H](O[C@H]2[C@H](O[C@H]3[C@H](O[C@H]4CC[C@@]5(C)C(CC[C@]6(C)C5CC=C5[C@@H]7CC(C)(C)C[C@@H](O)[C@]7(C)CC[C@]56C)[C@@]4(C)CO)O[C@H](C(=O)O)[C@@H](O)[C@@H]3O)OC[C@H](O)[C@@H]2O)[C@H](O)[C@H](O)[C@H]1O (stereo partly specified)
inactive: activity change, negative = cytotoxicity (C33A) -0.169% [at 11.6 µM] | activity change, negative = cytotoxicity (CAOV3) 0% [at 11.6 µM] | activity change, negative = cytotoxicity (CASKI) -2.47% [at 11.6 µM] | activity change, negative = cytotoxicity (Es-2) 1.77% [at 11.6 µM] | activity change, negative = cytotoxicity (HeLa) 0% [at 11.6 µM] | activity change, negative = cytotoxicity (Hek293T) -7.13% [at 11.6 µM] | activity change, negative = cytotoxicity (JEG-3) -0.873% [at 11.6 µM] | activity change, negative = cytotoxicity (OV90) -3.06% [at 11.6 µM] | activity change, negative = cytotoxicity (PA-1) -1.53% [at 11.6 µM] | activity change, negative = cytotoxicity (SKOV3) -7.2% [at 11.6 µM] | activity change, negative = cytotoxicity (Tov-21-G) -1.97% [at 11.6 µM] | activity change, negative = cytotoxicity (Tov112D) -12.3% [at 11.6 µM]

O=[N+]([O-])c1cn2c(n1)OCC(OCc1ccc(OC(F)(F)F)cc1)C2 (stereo unspecified)
inactive: Potency (C33A) | Potency (CAOV3) | Potency (CASKI) | Potency (Es-2) | Potency (HeLa) | Potency (Hek293T) | Potency (JEG-3) | Potency (OV90) | Potency (PA-1) | Potency (SKOV3) | Potency (Tov-21-G) | Potency (Tov112D)

CC(=O)/C=C/[C@H]1[C@](C)(O)[C@@H](O)[C@H](OC(C)=O)C2C(C)(C)CCC[C@@]21C (stereo partly specified)
inactive: Potency (C33A) | Potency (CAOV3) | Potency (CASKI) | Potency (Es-2) | Potency (HeLa) | Potency (Hek293T) | Potency (JEG-3) | Potency (OV90) | Potency (PA-1) | Potency (SKOV3) | Potency (Tov-21-G) | Potency (Tov112D)

CC(C)=CCC[C@](C)(O)[C@H]1CC[C@]2(C)[C@@H]1[C@H](O)CC1[C@@]3(C)CC[C@H](O)C(C)(C)C3[C@@H](O[C@@H]3O[C@H](CO)[C@@H](O)[C@H](O)[C@H]3O[C@@H]3OC[C@@H](O)[C@H](O)[C@H]3O)C[C@]12C (stereo partly specified)
inactive: Potency (C33A) | Potency (CAOV3) | Potency (CASKI) | Potency (Es-2) | Potency (HeLa) | Potency (Hek293T) | Potency (JEG-3) | Potency (OV90) | Potency (PA-1) | Potency (SKOV3) | Potency (Tov-21-G) | Potency (Tov112D)

C=C1C(=O)O[C@H]2[C@H]1CC/C(C)=C/CC[C@@]1(C)O[C@@H]21
inactive: Potency (C33A) | Potency (CAOV3) | Potency (CASKI) | Potency (Es-2) | Potency (HeLa) | Potency (Hek293T) | Potency (JEG-3) | Potency (OV90) | Potency (PA-1) | Potency (SKOV3) | Potency (Tov-21-G) | Potency (Tov112D)

CON(C)C(=O)[C@H](O)[C@H](Cc1ccccc1)NC(=O)c1cc2cc(Cl)ccc2[nH]1
inactive: Potency (C33A) | Potency (CAOV3) | Potency (CASKI) | Potency (Es-2) | Potency (HeLa) | Potency (Hek293T) | Potency (JEG-3) | Potency (OV90) | Potency (PA-1) | Potency (SKOV3) | Potency (Tov-21-G) | Potency (Tov112D)

CNC12CC3C[C@@](C)(C1)C[C@](C)(C3)C2
inactive: Potency (C33A) | Potency (CAOV3) | Potency (CASKI) | Potency (Es-2) | Potency (HeLa) | Potency (Hek293T) | Potency (JEG-3) | Potency (OV90) | Potency (PA-1) | Potency (SKOV3) | Potency (Tov-21-G) | Potency (Tov112D)
